High-throughput results as filed in PubChem BioAssay.
CCHF vOTU inh-1: CCHFV vOTU protease inhibition; Pep-AMC fluorescence; inhibition, % at 11.5 µM; 370,000 compounds, 0.55% hits; AID 651958; note: 0% = vehicle wells with enzyme and 100% = no enzyme wells
GDH-TPI counter: inhibits GDH-TPI coupling enzymes, artifact for Mtb FBA screen | 360,000 compounds, 1.2% hits | inhibition, % at 4.8 µM | GDH-TPI coupled enzyme counterscreen, NADH absorbance;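 note: 0% = DMSO wells and 100% = wells lacking the enzyme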
Mtb betalactam: beta-lactam sensitization of Mtb H37Rv; M. tuberculosis H37Rv growth with meropenem, percent inhibition; inhibition, % at 25 µM; 330,000 compounds, 0.27% hits; AID 434955; call rule not given here;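 note: growth measured after seven days incubation then overnight dye step; 0% = bacteria only wells and 100% = bacteria with antibiotic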
RecA splice inh: Mtb RecA intein splicing inhibition. P9WHJ3. cell-free RecA intein splicing, fluorescence. inhibition, % (concentration not given with the values). 290,000 compounds, 0.75% hits; in the data active = inhibition above about 30%; inconclusive = no clear call, values can overlap the other calls;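 note: 0% = vehicle wells and 100% = reference inhibitor control wells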
Mtb FBA inh: Mtb fructose-bisphosphate aldolase inhibition; purified M. tuberculosis FBA, fluorescence read-out; inhibition, % at 1 µM; 360,000 compounds, 2.3% hits; in the data active = inhibition above about 27%;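 note: 0% = vehicle and 100% = reference inhibitor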
Target sequence (P9WQA3 whole entry, looked up): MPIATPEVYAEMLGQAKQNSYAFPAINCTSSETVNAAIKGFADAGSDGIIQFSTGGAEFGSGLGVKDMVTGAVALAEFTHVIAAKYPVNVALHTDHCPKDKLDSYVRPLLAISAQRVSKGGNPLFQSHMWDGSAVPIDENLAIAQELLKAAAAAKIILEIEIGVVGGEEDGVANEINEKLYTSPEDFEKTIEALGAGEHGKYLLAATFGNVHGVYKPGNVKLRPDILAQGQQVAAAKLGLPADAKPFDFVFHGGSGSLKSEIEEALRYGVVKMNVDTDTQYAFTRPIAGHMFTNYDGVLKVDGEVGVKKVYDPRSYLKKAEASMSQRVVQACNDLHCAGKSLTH
CCHF vOTU inh-2: confirmation of CCHF virus vOTU protease inhibitors; shares compounds with CCHF vOTU inh-1; Recombinant CCHFV vOTU, Pep-AMC fluorescence; inhibition, % at 11.5 µM; 1,900 compounds, 17% hits
* = called active by the depositor; ? = inconclusive; · = not tested or not shown. Sampled rows, rich in hits. Any-hit rate of the full collection: about 4.2%. Cut-off read from the data, not from the text of the source, unless noted: active = inhibition above about 30%; inactive = the rest.

SMILES | CCHF vOTU inh-1 | GDH-TPI counter | Mtb betalactam | RecA splice inh | Mtb FBA inh | CCHF vOTU inh-2
CCc1nnc(N/N=C/c2ccc(O)c(OC)c2)n1N | 77.3* | 18.4 | -8.4 | 0.4 | -0.7 | -1.9
Brc1cccc(Cn2ccc3ccc(-c4ccc5ccn(Cc6cccc(Br)c6)c5c4)cc32)c1 | -4.9 | · | · | · | · | ·
COc1ccccc1N(C(C)=O)C1=C(Cl)C(=O)c2ccccc2C1=O | 90.6* | 3.5 | · | · | 0.0 | 82.7*
O=C(N/N=C/C(Br)=C/c1ccccc1)c1ccc([N+](=O)[O-])cc1 | 13.8 | 10.3 | 14.5 | 2.1 | -0.5 | ·
CN(CCc1ccccc1)C(=O)c1cc(COc2cccc(C(F)(F)F)c2)on1 | 30.0* | -10.9 | · | 3.0 | -6.7 | 13.4
O=C(Nc1ccccc1)Nc1c(-c2ccc(F)cc2)nc2ncccn12 | -13.0 | · | · | · | · | ·
Cc1ccc(/C=N/N=C/c2ccc(C)cc2)cc1 | 0.0 | 3.8 | 17.0 | -0.6 | 3.3 | ·
COC(=O)c1cc2c(c3c4cc(C)ccc4n(S(=O)(=O)c4cccc(C)c4)c13)C(=O)N(Cc1ccccc1OC)C2 | 9.6 | · | · | · | · | ·
O=C(N/N=C\c1c[nH]c2ccccc12)c1ccc(O)cc1 | 31.9* | 31.6* | 0.8 | -8.5 | 0.1 | -5.0
O=C(c1ccc(S(=O)(=O)N2CCCCC2)cc1)N1CCc2ccccc2C1 | -14.8 | 4.4 | -2.5 | -123.3 | 4.1 | ·
COCCNC(=O)c1cccc(S(=O)(=O)N2CC3(C)CC2CC(C)(C)C3)c1 (stereo unspecified) | 33.0* | -2.1 | -0.7 | -1.7 | 1.2 | -13.3
Nc1ccc(Br)c2cccnc12 | 101.4* | 3.0 | 94.4 | 4.1 | -1.4 | 0.6
CCN(C(=O)[C@H]1CC(=O)O[C@@H]1c1ccccc1)c1ccccc1 | 2.9 | · | · | · | · | ·
CCOC(=O)C1=C(COC(=O)c2ccc([N+](=O)[O-])s2)NC(=O)NC1C (stereo unspecified) | 99.9* | 16.2 | 14.8 | · | 1.4 | 75.7*
COC(=O)[C@@]12C[C@@H](CC(=O)NCc3ccc(C)o3)C(=O)N(CCc3ccc(OC)c(OC)c3)C1=CCC(C)(C)C2 | 36.4* | · | · | · | · | -3.8
O=C(Oc1ccc2c(c1)OCO2)c1cc2c(s1)CCC2 | 46.5* | 1.9 | 98.9 | 3.7 | 3.4 | -9.4
COc1ccc(-n2c(Cc3cccs3)nnc2SCC(=O)Nc2ccc(OCc3ccccc3)cc2)cc1 | 4.9 | · | · | · | · | ·
CCCCC[C@H](C)N1C[C@@H](COCc2ccccc2)Oc2cc(N3CC[C@H](O)C3)ccc2S1(=O)=O | 40.0* | · | · | · | · | 3.2
Nc1c(C(=O)Nc2ccc3c(c2)OCCO3)nnn1Cc1ccc(Br)cc1 | 30.8* | -0.7 | 1.4 | 0.6 | 1.5 | -8.7
CCSc1nc(-c2ccccc2)cc(=O)[nH]1 | 30.8* | 3.5 | -8.3 | · | 1.1 | -11.8
COC(=O)[C@]12C[C@H](CC(=O)N3CCCC3)C(=O)N(Cc3ccccc3)C1=C[C@H](COCc1ccccc1)O[C@@H]2C | -2.2 | · | · | · | · | ·
O=C1C(O)=C(O)C(=O)c2ccccc21 | 104.6* | 15.7 | 1.6 | · | 6.4 | 60.0*
Cc1ccc(CSc2nnc(-c3cccs3)o2)cc1C | 3.0 | · | · | · | · | ·
COc1cc2c(cc1OC)CN(CC(=O)Nc1ccc(C)cc1)CC2 | 30.3* | 5.6 | · | -2.9 | -0.3 | -21.5
O=C1c2[nH]nc(-c3ccccc3)c2C(c2ccc(F)cc2)N1Cc1ccccc1 (stereo unspecified) | 1.4 | · | · | · | · | ·
SMILES | CCHF vOTU inh-1 | GDH-TPI counter | Mtb betalactam | RecA splice inh | Mtb FBA inh | CCHF vOTU inh-2
CC1(C(=O)NCc2cccc(C(F)(F)F)c2)CCN1Cc1ccc(-c2ccccc2)o1 (stereo unspecified) | 33.9* | -4.9 | · | · | -3.0 | 18.1
CCCCOCCCNC(=O)C[C@H]1C[C@@]2(C(=O)OC)C(=C[C@H](C(C)C)O[C@@H]2C2CC2)N(Cc2ccccc2)C1=O | 28.9 | · | · | · | · | ·
CSc1ccccc1NC(=O)CN(C)C(=O)COc1cccc2cccnc12 | 33.2* | 2.2 | 100.1 | · | -0.2 | -8.7
O=C(O)c1ccc(NC2=C/C(=N/S(=O)(=O)c3ccccc3)c3ccccc3C2=O)cc1 | 108.5* | 4.8 | · | · | -1.7 | 113.4*
C=CCOc1c(Cl)cc(CNc2ccc(N(C)C)cc2)cc1OC | 69.0* | 13.6 | 13.1 | · | -0.4 | -6.0
CCc1nnc(N/N=C\c2ccc(OC(C)=O)c(OC)c2)n1N | 66.4* | 5.5 | -5.0 | -0.8 | -36.9 | -6.3
O=C1C(Cl)=C(NCc2ccco2)C(=O)c2ccccc21 | 106.8* | -5.3 | · | · | -6.3 | 81.4*
O=C(c1ccc2nc(-c3ccco3)c(-c3ccco3)nc2c1)N1CCN(c2ccccc2)CC1 | 47.9* | 11.2 | 90.5 | -24.6 | 0.0 | -8.1
CC(Oc1ccc2ccc(=O)oc2c1)C(=O)NCCCn1ccnc1 (stereo unspecified) | 6.0 | 8.3 | 4.0 | -3.3 | 13.3 | ·
CCOC(=O)c1cc(-c2ccc(F)cc2)nc2c1c(=O)[nH]c(=O)n2Cc1ccccc1 | -6.5 | 3.8 | 1.4 | 0.2 | 2.7 | ·
CC1=NNC(=O)C1CC(=O)N/N=C(\C)c1cccs1 (stereo unspecified) | -5.7 | 3.5 | -0.4 | 1.3 | 1.5 | ·
O=c1cc(-c2ccc(O)cc2)oc2ccccc12 | -0.8 | 21.5 | -8.6 | 0.7 | 3.2 | ·
CC(C)C[C@@H]1COc2cc(N3CCSCC3)ccc2S(=O)(=O)N1C | 3.9 | · | · | · | · | ·
O=C(N=C1SC2CS(=O)(=O)CC2N1c1ccc(Br)cc1Cl)C1CC1 (stereo unspecified) | 33.8* | -5.6 | 2.3 | -5.3 | 2.0 | -4.2
COc1ccccc1/C=C1/C(=O)N(c2ccccc2)N=C1C | 71.1* | 4.6 | -0.9 | 58.0* | 1.6 | -9.8
O=C(Nc1ccc(-c2nc3cc(Cl)ccc3c(=O)o2)cc1)c1ccco1 | -1.1 | 5.2 | 93.9 | -13.2 | 0.2 | ·
CC1CN(Cc2ccccc2)C(=S)N(c2ccccc2)C1=O (stereo unspecified) | 32.0* | 11.6 | · | · | 2.2 | -17.1
Cc1cccc(NC(=S)N/N=C/c2ccc([N+](=O)[O-])s2)c1 | 35.2* | 6.8 | 84.4 | -13.6 | 3.2 | -1.1
CCCCCCCCN1C(=O)[C@@H](CC(=O)N2CCN(C(=O)OCC)CC2)C[C@@]2(C(=O)OC)C1=C[C@H](C(C)C)O[C@@H]2C1CC1 | 33.3* | · | · | · | · | 17.4
COc1cc2c(cc1OC)CN(C(=O)CNS(=O)(=O)c1ccc(C)c(C)c1)CC2 | -7.4 | -4.4 | -1.1 | -1.1 | 0.6 | ·
CC(C)CCCCCCCCc1cccc(O)c1C(=O)O | 42.9* | · | · | · | · | 25.2
CC(C)C1OC(CCc2ccccc2)Cc2[nH][nH]c(=O)c21 (stereo unspecified) | 32.8* | · | · | · | · | 6.3
COc1ccc(S(=O)(=O)N2CCCc3nc(-c4ccc(F)cc4)ccc32)cc1 | -4.8 | · | · | · | · | ·
Cc1nc2c(OCc3ccc(C(F)(F)F)cc3)cccn2c1N(C)C(=O)CCC1CCCC1 | 33.0* | -1.3 | · | · | -3.4 | 3.6
COc1ccccc1C(=O)N/N=C/c1ccc2c(c1)OCO2 | -3.8 | 9.1 | -1.6 | · | -1.4 | ·
Cc1ccc(S(=O)(=O)N2[C@@H](c3ccc(Br)cc3)C(C(=O)O)=CC[C@H]2c2ccc(Cl)cc2)cc1 | 39.5* | -2.8 | 6.7 | · | 0.3 | 14.6
O=c1[nH]c2ccc(S(=O)(=O)N3CCCC3)cc2o1 | 3.9 | · | · | · | · | ·
COC(=O)c1c(NC(=O)c2ccco2)sc(C(=O)N(C)C)c1C | 32.5* | 12.8 | -12.4 | -0.1 | -2.4 | 8.2
CCN(CC)c1nc(C)nc2c1nnn2Cc1ccccc1 | 3.7 | · | · | · | · | ·
